Beta2AR agonist – beta2AR agonists driving receptor internalization, primary screen, cell-based, FAP fluorogen, flow cytometry; Beta-2 adrenergic receptor (Homo sapiens), P07550; Am2.2-beta2AR cells; response, % (concentration not given with the values); actives 0.43% (n = 340,000); AID 504454, 2011;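 active means response above a set limit, near 3 SD of response in nonfluorescent compounds, cut at about 42% in these data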
Target sequence (P07550 whole entry, looked up): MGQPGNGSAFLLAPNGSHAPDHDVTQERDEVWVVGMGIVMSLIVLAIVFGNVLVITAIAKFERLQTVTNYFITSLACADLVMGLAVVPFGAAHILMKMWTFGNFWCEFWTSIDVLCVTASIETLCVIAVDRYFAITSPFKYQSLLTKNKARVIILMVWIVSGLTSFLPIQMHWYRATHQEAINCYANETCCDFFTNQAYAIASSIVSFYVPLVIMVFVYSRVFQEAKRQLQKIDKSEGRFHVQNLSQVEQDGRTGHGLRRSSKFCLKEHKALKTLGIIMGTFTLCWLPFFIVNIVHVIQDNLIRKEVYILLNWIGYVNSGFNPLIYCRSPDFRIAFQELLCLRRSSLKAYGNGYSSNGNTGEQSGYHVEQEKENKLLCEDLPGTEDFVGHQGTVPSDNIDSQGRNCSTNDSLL
MITF TRPM1 inh – inhibitors of MITF-dependent TRPM1 promoter reporter, primary screen, cell-based, SK-MEL-5, single point, luciferase; actives 0.83% (n = 330,000); AID 488899, 2010; SK-MEL-5 TRPM1 promoter luciferase, 24 h; inhibition, % at 12.5 µM;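 active means mean inhibition across replicates of 60% or more, whatever share of single replicates reaches that level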
CF NFkB block – inhibitors of PAF-induced NF-kB signaling, primary screen, cell-based, GFP fluorescence, uHTS; KKLEB NF-kB-GFP reporter, GFP fluorescence overnight; inhibition, % at 5 µM; actives 0.86% (n = 360,000); AID 588850, 2011;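 active means at least 50% inhibition at 5 µM, scaled per plate between neutral and stimulator controls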;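 further: PAF is a Pseudomonas aeruginosa culture filtrate used as stimulus; plate controls were PAF-stimulated DMSO wells for no effect and unstimulated DMSO wells for full effect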
HIF-2a inh – HIF-2a reporter inhibitors, primary screen, luminescence, 786-0 RCC cells | 786-0 RCC cells HIF-2a reporter, luciferase luminescence, overnight | inhibition, % at 18.8 µM | actives 0.72% (n = 360,000);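 active means inhibition of the luminescence signal of 40% or more relative to plate controls, in a single-dose primary screen at 18.75 µM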
KKLEB cytotox – cytotoxicity in KKLEB CF airway cells, primary screen, cytotoxicity control for CF NF-kB inhibitor project, cell-based, uHTS, fluorescence assay plates | actives 0.36% (n = 360,000) | KKLEB CF airway cells viability, ATPlite luminescence, overnight; stronger effect = lower value; cells stimulated with P. aeruginosa culture filtrate | activity change (cytotoxicity), % at 5 µM | AID 602141, 2011;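 active means corrected activity change at or below -50% at 5 µM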
Peg3 prom inh – Peg3 promoter-driven luciferase inhibitors, primary screen, cell-based, HeLa, luciferase luminescence; HeLa PEG-Prom luciferase reporter, overnight; inhibition, % at 20 µM; actives 1.7% (n = 360,000); AID 588405, 2011;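 active means inhibition of at least 50% at 20 µM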
Mdm2 MdmX conf – retested Mdm2-MdmX interaction blockers, confirmation, cell-based, luminescence, single concentration, set 2. AID 504601, 2011. inhibition, % at 8 µM. actives 99% (n = 740). shares compounds with HIF-2a inh. SaOS-2 split-luciferase Mdm2/MdmX complementation;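 active means mean inhibition of the luminescence signal across two replicates at or above 26 percent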
HIF-2a conf – HIF-2a reporter inhibitor retest, confirmation, luminescence, 786-0 RCC cells; shares compounds with HIF-2a inh; HIF-2a luciferase reporter luminescence, overnight; inhibition, % at 18.8 µM; actives 56% (n = 1,800); AID 651580, 2012;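 active means mean inhibition across four replicates of at least 40 percent at the single tested concentration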
HIF-1a cs – HIF-1a luciferase reporter signal reduction – MiaPaCa-2 cells, single concentration, counter-screen for HIF-2a inhibitor project, confirmation | shares compounds with HIF-2a inh | MiaPaCa-2 HIF-1a luciferase reporter, desferoxamine, overnight | inhibition, % at 18.8 µM | actives 72% (n = 1,800) | AID 651589, 2012;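 active means mean inhibition of the reporter signal across four replicates at the single tested dose of 50% or more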
An asterisk follows results filed as active; . = not tested or not shown. Most compounds without a hit are left out; they make up all but 2.8% or so of the library.

SMILES	Beta2AR agonist	MITF TRPM1 inh	CF NFkB block	HIF-2a inh	KKLEB cytotox	Peg3 prom inh	HIF-2a conf	HIF-1a cs	others
O=C(O)c1nc2nc(Cl)c(Cl)nc2[nH]1	0	-23	-1	-5	-13	-3	.	.
COc1ccc(C)c2sc(N(CCCN(C)C)C(=O)c3ccc(S(=O)(=O)N4CCc5ccccc5C4)cc3)nc12	51*	96*	75*	85*	-84*	102*	29	97*
O=c1cccc2c1c1cc[nH]c3ccc(=O)n2c31	22	29	47	36	-4	28	.	.	Mdm2 MdmX conf=93*
COc1cc(OC)nc(-n2ncc(Br)c(Br)c2=O)n1	25	93*	91*	92*	-94*	104*	100*	106*
Nc1ccc(-c2nc3c(Cl)cc(N)cc3[nH]2)cc1	3	76*	-5	88*	-4	12	96*	85*
Cc1cc2nc(Sc3c([N+](=O)[O-])nc(C)n3Cc3ccccc3)[nH]c2cc1C	11	9	44	53*	-13	33	17	32
Cc1cc(C(C)(C)CC(C)(C)C)ccc1OCCOCC[N+](C)(C)Cc1ccccc1	14	96*	63*	-11	-22	102*	.	.	Mdm2 MdmX conf=103*
CCOC(=O)c1ccccc1Nc1cn(C(C)=O)c2ccccc12	-2	16	12	13	-18	12	.	.
Cc1ccc(N2CC(C(=O)NC3CCCCCC3)CC2=O)cc1 (stereo not drawn)	.	.	-11	7	0	14	.	.
COC(=O)[C@]12CCCCC=C1N(Cc1ccccc1)C(=O)[C@H](CC(=O)N1CCOCC1)C2	.	.	.	3	.	.	.	.
CC(C)Oc1ccc(/C=N/NC(=O)c2ccc(N(Cc3ccccc3)S(C)(=O)=O)cc2)cc1	9	-15	4	-31	0	3	.	.
Cc1ccc(C(=O)N/N=C\c2ccc([N+](=O)[O-])s2)cn1	-2	109*	8	63*	-7	27	56*	56*
CCOc1cc(/C=C2\CN(CC)C/C(=C\c3ccc(O)c(OCC)c3)C2=O)ccc1O	29	93*	87*	93*	-40	110*	.	.	Mdm2 MdmX conf=102*
Cc1csc(NC(=O)NCC2CCCC(CNC(=O)Nc3nc(C)cs3)C2)n1 (stereo not drawn)	-20	-5	14	-121	-7	-134	.	.
Cc1nc2nc(-c3ccccc3)cc(=O)n2[nH]1	-1	6	-18	3	3	3	.	.
COc1ccc(-c2cnc3c(NC(C)=O)cc(-c4ccc(C(=O)N5CCOCC5)cc4)cn23)cc1OC	.	.	-5	41*	13	30	22	31
CSc1ccc(/C=N/Nc2cccc(C(=O)O)c2)cc1	2	79*	1	71*	7	68*	85*	-90
COc1cc(F)ccc1-c1csc(C(O)c2ccccc2)n1 (stereo not drawn)	.	.	-14	-61	-16	-41	.	.
Cn1nnnc1SCc1cccc2ccccc12	-5	-10	10	-2	6	3	.	.
O=C(Nc1cccc(C(F)(F)F)c1)Nc1ccc(N2CCCC2)c(S(=O)(=O)Nc2ccccc2Cl)c1	22	72*	59*	-4	-58*	64*	.	.	Mdm2 MdmX conf=102*
Cc1cccc(C)c1N1C(=O)c2ccccc2NC(=O)C1C(=O)NCCc1ccccc1 (stereo not drawn)	.	.	.	-1	.	.	.	.
COc1ccc(CNC(=O)Cn2cnc3c(=O)n(C)c(=O)n(C)c32)cc1	4	20	-5	42*	3	8	36	-7
[2H]C(CCOS(N)(=O)=O)c1ccc(C(C)(C)C)cc1 (stereo not drawn)	-4	83*	12	57*	6	59*	63*	45
COc1ccc(C(=O)Nn2c(SCC(=O)NCC3CCCO3)nc3ccccc3c2=O)cc1 (stereo not drawn)	0	-2	5	49*	-6	13	60*	49
CC1(C(=O)NCC(F)(F)F)CCN1C(=O)Cc1ccc(-c2ccccc2)cc1 (stereo not drawn)	.	.	-5	-5	-7	8	.	.
SMILES	Beta2AR agonist	MITF TRPM1 inh	CF NFkB block	HIF-2a inh	KKLEB cytotox	Peg3 prom inh	HIF-2a conf	HIF-1a cs	others
C=Cc1ccc(Cn2c(C)c(C(=O)NCc3cccc([N+](=O)[O-])c3)sc2=O)cc1	.	.	14	-10	-9	30	.	.
COc1ccc(CN(CCC(c2ccccc2)c2ccc(OC(C)C)cc2)C(=O)CCl)cc1OC (stereo not drawn)	26	106*	81*	96*	-85*	106*	.	.	Mdm2 MdmX conf=103*
COc1cccc(-c2cnc(C(O)c3ccc(C)c(F)c3)[nH]2)c1 (stereo not drawn)	.	.	15	-34	-3	5	.	.
C/C(=N\NC(=O)c1ccc(N2CCCC2=O)cc1)c1ccccc1	-18	-22	-10	0	9	-59	.	.
COc1cccc(N2CCN(c3nc(C)c(C)c(=O)[nH]3)CC2)c1	0	10	-8	16	4	14	.	.
c1ccc(CCNc2nc3ccccc3n3nnnc23)cc1	6	-14	-9	-68	12	-101	.	.
CC1=C(C)/C(=N\OS(=O)(=O)c2ccccc2)C=CC1=O	41	44	-12	86*	4	106*	.	.	Mdm2 MdmX conf=103*
O=C(/C=C\Nc1ccccn1)c1ccc(Cl)cc1	-2	-15	-27	46*	-17	-3	32	44
CCCCc1c(-c2ccc(OC)cc2)ncn1CCc1ccccc1OC	.	.	.	-33	.	.	.	.

Screening data deposited in PubChem BioAssay by several laboratories.
